Assay outcomes as filed in PubChem.
HT1080NT lethal = qHTS for induction of synthetic lethality in tumor cells producing 2HG: qHTS for the HT-1080-NT fibrosarcoma cell line | HT-1080-NT fibrosarcoma viability, CellTiter-Glo ATP luminescence, 48 h | Potency, µM (top dose mostly 46.1 µM), for the others: top-dose activity, negative = less viability, usual class: cytotoxic | 1.6% of 360,000 active | AID 686970, 2013;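 note: NT is the 2HG producing partner of a matched IDH1 knockdown line; potency is the fitted concentration of half-maximal effect; 0% = DMSO-treated cells and -100% = media-only wells without cells; nearly all actives have a fitted effect of over 55% in size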
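Read-out is CellTiter-Glo luminescence after 10 minutes at room temperature, following 48 hours' compound treatment of HT-1080-NT cells (750 cells/well, RPMI, 5% FBS, 37 degrees C).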
DT40 TDP1 no CPT = qHTS for Inhibitors of human tyrosyl-DNA phosphodiesterase 1 (TDP1): qHTS in cells in absence of CPT. 15% of 420,000 active. DT40 Tdp1-/- hTDP1 cells, no CPT, ATP luminescence, 48 h. Potency, µM (doses to about 46.2 µM), for inactives: top-dose activity change, negative = growth inhibition, most hits filed as inhibitors; note: potency is the fitted concentration of half-maximal effect; nearly all actives have a fitted effect of over 55% in size
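Luminescent ATP content (CellTiter-Glo) served as the growth readout. Knockout chicken DT40 cells expressing human TDP1 were exposed to compounds without camptothecin for a minimum 48 hr at 37 °C.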
TDP1 cell CPT = qHTS for Inhibitors of human tyrosyl-DNA phosphodiesterase 1 (TDP1): qHTS in cells in presence of CPT | chicken DT40 Tdp1-/-;hTDP1 cells + 20 nM CPT, ATP luminescence, 48 h | Potency, µM (titrated, usually from 46.2 µM), for the others: at the top dose activity change, negative = growth inhibition, most hits filed as inhibitors | 12% of 420,000 active; note: potency is the fitted concentration of half-maximal effect; nearly all actives have a fitted effect of over 55% in size
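Chicken DT40 Tdp1-/- cells complemented with human TDP1, 400 cells/well, exposed to compounds plus 20 nM camptothecin for at least 48 h at 37 C; viability read as ATP content by CellTiter-Glo luminescence.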
IL1B secr inh = qHTS for Inhibitors of Inflammasome Signaling: IL-1-beta AlphaLISA Primary Screen; THP-1 LPS/ATP IL-1B secretion, AlphaLISA, 16 h; hits give low values; activity change, % at 57.5 µM; 4.7% of 360,000 active; AID 743279, 2014; in the data active = activity change below about -50%; inconclusive = mostly about -30% to -49%
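THP-1 cells pretreated 1 hr with compounds (up to 57.5 uM final), then stimulated with LPS (250 ng/mL final) plus ATP (1.25 mM final); secreted IL-1B measured by AlphaLISA after 16 hr, decreased signal indicating inhibition.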
HT1080 IDH1KD tx = qHTS for induction of synthetic lethality in tumor cells producing 2HG: qHTS for the HT-1080-IDH1KD cell line; HT-1080 IDH1 knockdown viability, ATP luminescence, 48 h; Potency, µM (series often up to 46.1 µM), for the others: at the highest dose activity, negative = toxicity, usual class: cytotoxic; 2% of 360,000 active; AID 686971, 2013;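 note: potency is the fitted concentration of half-maximal effect; 0% = DMSO wells and -100% = cell-free medium wells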
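Using the IDH1-knockdown HT-1080 line run in the same batch and compound series as the NT line, viability after 48 h at 37 °C was determined by CellTiter-Glo luminescence and expressed as % activity.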
* marks the source's active call; other numbers are inactive results; ? = inconclusive; nt = not tested or not shown; ! = not confirmed by another sample; [ ] = remark or other dose. Hits are enriched below; roughly 19% of the tested compounds scored in any of these assays. Unless noted, calls come from the whole dose curve; as a rule, active = well fitted curve in the direction sought with a large enough effect; inconclusive = small, poorly fitted or top-dose-only effect, or another doubt; inactive = no such curve, though single readings can be large; an effect the other way counts as inactive or inconclusive. Unless noted, % is set by controls: 0 for no effect and ±100 for the full control effect.

SMILES | HT1080NT lethal | DT40 TDP1 no CPT | TDP1 cell CPT | IL1B secr inh | HT1080 IDH1KD tx
Cc1ccc(C(c2nnnn2C2CCCC2)N2c3ccccc3CC2C)cc1 (stereo not drawn) | -6% | 18µM* | ? | 1 | -10%
COc1ccc2c(c1)c(C(=O)CNc1nc(C)cs1)c(C)n2C | -26% | 21µM* | ? | ? | 2%[9.24 µM]
O=C(OCc1csc(-c2ccccc2)n1)c1ccc(O)cc1 | 3% | -19% | 2% | -13 | 4%
COC(=O)CCCC[C@@H]1O[C@H](CCc2ccccc2)CC2=C1C(=O)OC(C)(C)O2 | -5% | -85% | ? | -6 | -7%
COC(=O)C1CCN(Cc2ccc3c(c2)CN(C(=O)C2CCCN(c4ccccn4)C2)CCO3)CC1 (stereo not drawn) | nt | -28% | -14% | nt | nt
COCC1CCCCN1C(=O)c1cc(COc2ccc3ncccc3c2)on1 (stereo not drawn) | 2% | 0.92µM* | 1.2µM* | 17 | 1%
Cc1ccc(CCSc2ccc(F)cc2)cn1 | 16% | ? | 1% | -16 | 8%
Cc1ccc(-c2cc(-c3ccc(C)o3)nc(N)c2C#N)cc1 | -10% | ? | 15µM* | -6 | -5%
COCCNC(=O)CSc1nnc(-c2ccc(C)cc2)c(-c2ccc(C)cc2)n1 | -7% | ? | 26µM* | -26 | -12%
CC(C)COC(=O)N1CCCCC1c1cc(C(=O)Nc2ccc3c(c2)OCO3)no1 (stereo not drawn) | -26% | -51% | -58% | -19 | -17%
Cc1ccc(C)c(CN2C(=O)CSc3ccc(C(=O)NCc4ccccc4)cc32)c1 | nt | 16µM* | 10µM* | nt | nt
CCc1nc2ccc(C(=O)N3CCN(C(=O)c4ccco4)CC3)cn2c1N(C)C(=O)c1cccc(OC)c1 | -1% | -30% | -20% | -3 | 3%
Cc1cnc(C(=O)N2CCCC(N3CCN(c4cccc(C(F)(F)F)c4)CC3)C2)cn1 (stereo not drawn) | -12% | ? | 23µM* | -62* | -1%
O=C(Nc1nc(-c2ccccc2)ns1)c1ccncc1 | 3% | ? | ? | 0 | 3%
CC(=O)c1ccc(N2CCC(c3cc(-c4ccc(Cl)cc4)n[nH]3)CC2)c([N+](=O)[O-])c1 | ? | 4.6µM* | 7.3µM* | 25 | ?
O=C(CNC(=O)c1cccc(OC(F)F)c1)OCc1cc(=O)n2cc(Br)ccc2n1 | 6% | -2% | 4% | 12 | 3%
COc1cccc(Nc2nc3ccc(OC)cc3s2)c1 | -3% | ? | -24% | -172* | -19%
CSCCC(NC(=O)c1ccccc1Br)C(=O)N1CCCCCCC1 (stereo not drawn) | -1% | -19% | -12% | -3 | -7%
Cc1c(NC(=O)c2ccc(C(C)(C)C)cc2)cccc1[N+](=O)[O-] | 0% | 21µM* | 16µM* | -52* | -24%
COc1cc(OC)cc(C(=O)NCC(=O)Nc2ccc(C)c(Cl)c2)c1 | -3% | -10% | 29% | -7 | 2%
CCN(CC)CCC(c1ccc2c(c1)OCO2)c1c(O)cc(OC)cc1OC (stereo not drawn) | -6% | 18µM* | 21µM* | -26 | -15%
COc1cccc(-c2ccc(O)c(CNC(c3ccccc3)c3ccc(Cl)cc3)c2)n1 (stereo not drawn) | nt | -27% | -6% | nt | nt
COc1cccc(CNC(=O)CSc2n[nH]c(-c3ccccc3Cl)n2)c1OC | nt | -23% | -28% | nt | nt
CNc1cccc(-c2cccc(C(=O)N3CCOCC3)c2)n1 | 19% | -3% | 1% | 14 | ?
CCOC(=O)C1(Cc2cccc(OC)c2)CCN(Cc2ccc(C)s2)CC1 | -25% | 18µM* | 21µM* | -118* | ?
